SW480 rereplic – DNA re-replication induction in SW480 cells; hit rate 1.8% among 340,000; Potency, µM (top dose mostly 46.1 µM), for inactives: at the highest dose re-replication activation, hits mostly activators; AID 624297; SW480 DNA re-replication, Hoechst DNA content imaging, 48 h; further: potency means the concentration at half of the fitted maximal effect; % of control where 0% means no effect; nearly all actives have a fitted effect of over 55% in size
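Image-based read-out: total Hoechst fluorescence of nuclei (405 nm excitation, 500-530 nm emission), with hits raising the fraction of high-intensity nuclei. SW480 colon cells incubated 48 hr with compounds at 37 C.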
MCF10A rerep – DNA re-replication induction in MCF 10a cells; MCF 10A DNA re-replication, Hoechst nuclear intensity, 48 h; Potency, µM (titrated, usually from 46.1 µM), for inactives: at the top dose activity, positive = re-replication, actives largely listed as activators; hit rate 2.9% among 350,000; AID 624296; further: potency means the concentration at half of the fitted maximal effect; % of control where 0% means no effect; nearly all actives have a fitted effect of over 50% in size
VP16 counter – inhibits Gal4-VP16 luciferase reporter, ROR gamma counter-screen; Potency, µM (doses to about 53.6 µM), inactives show top-dose activity, negative = inhibition, actives largely listed as inhibitors; Drosophila S2 Gal4-VP16 UAS-luciferase, luminescence, 20 h; hit rate 3.5% among 310,000;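 further: Gal4-VP16 expression switched on by copper sulfate through the metallothionein promoter; potency means the concentration at half of the fitted maximal effect; on the % scale 0 is the no-effect control and ±100 the full control effect; nearly all actives have a fitted effect of over 50% in size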
RORgamma inh – ROR gamma (mouse) transcription inhibition; P51450; Drosophila S2 Gal4-RORgamma UAS-luciferase reporter, 20 h; Potency, µM (series often up to 53.6 µM), inactives show at the highest dose activity change, negative = inhibition, most hits filed as inhibitors; hit rate 5.4% among 310,000; AID 2551; further: potency means the concentration at half of the fitted maximal effect; on the % scale 0 is the no-effect control and ±100 the full control effect; nearly all actives have a fitted effect of over 60% in size
Target sequence (P51450 whole entry, looked up, the tested form may be a part): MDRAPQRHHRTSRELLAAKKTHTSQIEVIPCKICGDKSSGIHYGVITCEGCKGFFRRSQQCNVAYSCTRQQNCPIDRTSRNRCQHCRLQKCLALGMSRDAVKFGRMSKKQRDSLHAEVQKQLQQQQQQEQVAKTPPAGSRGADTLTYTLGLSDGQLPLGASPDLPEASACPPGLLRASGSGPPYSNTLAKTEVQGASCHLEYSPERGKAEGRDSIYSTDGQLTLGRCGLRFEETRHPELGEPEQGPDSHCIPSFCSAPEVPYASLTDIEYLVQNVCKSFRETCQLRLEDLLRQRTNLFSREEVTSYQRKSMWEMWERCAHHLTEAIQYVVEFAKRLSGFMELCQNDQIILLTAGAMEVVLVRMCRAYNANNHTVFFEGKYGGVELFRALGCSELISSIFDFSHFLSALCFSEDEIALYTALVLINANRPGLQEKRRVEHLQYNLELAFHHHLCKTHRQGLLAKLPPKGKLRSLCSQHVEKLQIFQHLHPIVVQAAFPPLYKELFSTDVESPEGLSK
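Stable Schneider cell line, Gal4 DNA-binding domain fused to ROR gamma, UAS-luciferase. Cmpd 1 hr RT → CuSO4 700 uM final → 20 hr RT → luciferase reagent 10 min → luminescence.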
IL-1B inflam inh – inflammasome signaling inhibition, IL-1 beta readout; activity change, % at 57.5 µM; THP-1 LPS/ATP IL-1B secretion, AlphaLISA, 16 h; hits give low values; hit rate 4.7% among 360,000; in the data active means activity change below about -50%; inconclusive means mostly about -30% to -49%; further: on the % scale 0 is the no-effect control and ±100 the full control effect
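THP-1 cells pretreated 1 hr with compounds (up to 57.5 uM final), then stimulated with LPS (250 ng/mL final) plus ATP (1.25 mM final); secreted IL-1B measured by AlphaLISA after 16 hr, decreased signal indicating inhibition.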
* hit, by the source's call; ? = inconclusive; nt = no result shown; [ ] = remark or other dose. This is a sample that favours compounds with a hit; in the whole collection about 11% have one here. Unless noted, the call rests on the fitted dose curve; in most records, active means well fitted curve in the direction sought with a large enough effect; inconclusive means small, poorly fitted or top-dose-only effect, or another doubt; inactive means no such curve, though single readings can be large; an effect the other way counts as inactive or inconclusive.

SMILES	SW480 rereplic	MCF10A rerep	VP16 counter	RORgamma inh	IL-1B inflam inh
COc1cc2nc(CN3CC=C(c4ccccc4)CC3)[nH]c(=O)c2cc1OC	?	2.91µM*	nt	nt	-24.3
O=C1NC(=O)N(c2ccccc2)C(=O)/C1=C/c1ccc(Sc2ccccc2)o1	?	?	-18.0%	20.6%	-101.0*
Fc1ccc(CCNCc2ccc(Br)cc2)cc1	-4.5%	7.0%	-1.3%	-5.8%	-68.0*
CCC1(Oc2ccccc2)C(=O)NC(=O)NC1=O	-0.2%	-18.5%	nt	nt	4.2
CCC1(CC)CCNC1=O	nt	nt	0.1%	-0.6%	nt
CCn1nc(/C=C/c2ccccc2)nc2c(=O)n(C)c(=O)nc1-2	?	11.2µM*	1.5%	28.5%	-110.4*
COc1cc(NS(=O)(=O)c2ccc3c(c2)oc(=O)n3C)cc(OC)c1OC	20.6µM*	?	?	?	71.5
CCOC(=O)[C@]12Cc3cc(C)ccc3[C@H]1N(C1CCCCC1)C(=O)c1cc(OC)ccc12	nt	nt	nt	nt	-110.7*
CN(C)C(=O)Cl	nt	nt	26.1%	-16.2%	nt
COc1ccc(CC2NCC(O)C2OC(C)=O)cc1 (centres undefined)	3.2%	?	0.0794µM*	?	-109.4*
C/C=C1/C[C@@H](C)[C@@](C)(O)C(=O)OCC2=CCN3CC[C@@H](OC1=O)[C@@H]23	nt	nt	-9.3%	-23.5%	nt
COc1cc(/C=C/C(=O)c2c(O)n(CCc3ccccc3)c(=O)[nH]c2=O)ccc1O	?	?	?	-38.5%	-99.3*
